# Source: PubChem BioAssay (NCATS)
# Where “and” joins values, the source holds several entries; their conditions need not be identical. Equal entries are not always repeated. Results filed as inconclusive are left out. Entries that show only a call come without a potency. Calls of active or inactive are those of the source. Unless noted, calls come from the whole dose curve; as a rule, active = well fitted curve in the direction sought with a large enough effect; inconclusive = small, poorly fitted or top-dose-only effect, or another doubt; inactive = no such curve, though single readings can be large; an effect the other way counts as inactive or inconclusive.
# Key:
# [1] = target: Alpha-galactosidase A (Homo sapiens) (UniProt P06280); experiment: Counterscreen for Glucocerebrosidase Inhibitors: qHTS Assay for Human alpha-Galactosidase at pH 4.5 (AID 992)
# Alpha-galactosidase A (Homo sapiens), sequence (P06280 whole entry, looked up): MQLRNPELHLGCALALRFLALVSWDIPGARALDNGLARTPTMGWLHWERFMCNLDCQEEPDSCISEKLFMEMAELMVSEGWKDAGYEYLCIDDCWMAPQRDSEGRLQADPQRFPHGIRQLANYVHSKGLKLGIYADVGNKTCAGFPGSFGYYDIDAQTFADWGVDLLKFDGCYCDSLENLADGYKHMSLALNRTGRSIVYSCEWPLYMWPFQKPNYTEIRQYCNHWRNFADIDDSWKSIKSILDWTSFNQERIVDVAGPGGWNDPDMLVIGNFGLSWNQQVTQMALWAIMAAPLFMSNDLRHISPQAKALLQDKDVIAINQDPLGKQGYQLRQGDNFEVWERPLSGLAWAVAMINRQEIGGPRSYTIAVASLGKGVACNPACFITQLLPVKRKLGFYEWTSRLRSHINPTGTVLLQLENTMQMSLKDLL
# How it was run: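 Fluorogenic 1536-well qHTS at pH 4.5 (citrate, Tween-20): 2 nM enzyme, 80 uM 4-MU-alpha-galactoside, 20 min room temperature, NaOH/glycine stop. Titration 0.7 nM to 77 uM, data normalized to no-enzyme and full-activity controls, Hill-fitted AC50.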
# [2] = target: alpha-glucosidase (Oryza sativa, rice) (UniProt Q653V4); experiment: Counterscreen for Glucocerebrosidase Inhibitors: qHTS Assay for Rice alpha-Glucosidase at pH 5.0 (AID 997)
# How it was run: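 Endpoint fluorogenic assay at pH 5.0: compounds (0.7 nM to 77 uM) titrated against 4 nM rice enzyme and 400 uM 4-MU-alpha-glucoside for 20 min at room temperature; NaOH/glycine stop, read ex 365/em 440 nm, Hill-fitted AC50.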
# [3] = Validation of Assay for Modulators of Lamin A Splicing (AID 1459; active = well fitted curve in the direction sought with a large enough effect in the signal ratio; the % refers to the signal ratio;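 note: cells exposed to compound for two days before reading; ratio rise marks activators and ratio drop marks inhibitors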)
# How it was run: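 Splicing correction is reported by an EGFP-containing lamin A minigene in stably transfected S3 HeLa cells, while DsRed2 controls for viability and nonspecific signal. Cells are exposed to compounds for 48 hrs before the GFP over RFP ratio is taken.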
# [4] = qHTS Assay for Lipid Storage Modulators (AID 1519; calls by dose curve); settings: Drosophila S3 cells, BODIPY lipid droplet/cell ratio, laser cytometry, cells loaded with oleic acid
# How it was run: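 Cells seeded at 5,000 per well were treated with compounds over a concentration series and loaded with oleic acid (400 uM, as added). Lipid droplet fluorescence (488 nm excitation, 500-530 nm channel) was read by laser-scanning cytometry and normalized to 20 uM Triacsin C.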
# [5] = target: DNA repair nuclease/redox regulator APEX1 (Homo sapiens) (UniProt P27695); experiment: qHTS Validation Assay for Inhibitors of the Human Apurinic/apyrimidinic Endonuclease 1 (APE1) (AID 1705;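 note: TAMRA fluorescence gain over two minutes as APE1 cuts a quenched THF abasic duplex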)
# DNA repair nuclease/redox regulator APEX1 (Homo sapiens), sequence (P27695 whole entry, looked up): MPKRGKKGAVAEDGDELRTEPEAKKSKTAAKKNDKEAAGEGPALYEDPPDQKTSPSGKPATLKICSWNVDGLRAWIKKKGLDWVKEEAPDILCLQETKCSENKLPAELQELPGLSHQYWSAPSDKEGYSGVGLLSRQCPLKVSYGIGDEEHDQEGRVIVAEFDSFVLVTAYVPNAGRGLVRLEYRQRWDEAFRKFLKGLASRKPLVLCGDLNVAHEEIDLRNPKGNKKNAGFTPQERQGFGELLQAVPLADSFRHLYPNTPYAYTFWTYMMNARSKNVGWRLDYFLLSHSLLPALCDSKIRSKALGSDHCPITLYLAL
# How it was run: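 Endonuclease activity of human APE1 is followed as dequenching when the enzyme incises a tetrahydrofuran abasic site in a short duplex labelled 5'-TAMRA/3'-BHQ-2 (50 nM final), after 15 min enzyme–compound preincubation at room temperature.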
# [6] = Counterscreen for APE1 Inhibitors: Fluorescent Dye Displacement Validation Assay (AID 1707)
# How it was run: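 Counterscreen flags promiscuous DNA binders: compounds displacing ThO from duplex DNA (abasic THF site, 50 nM) reduce 540 nm emission (480 nm excitation). ThO 250 nM final; Tris-HCl pH 7.5 with NaCl, MgCl2 and Tween-20.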
# [7] = target: Endonuclease 4 (Escherichia coli (strain K12)) (UniProt P0A6C1); experiment: Counterscreen for APE1 Inhibitors: qHTS Validation Assay for Inhibitors of Endonuclease IV (AID 1708)
# How it was run: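 The reaction buffer contained 50 mM Tris-HCl pH 7.5, 50 mM NaCl, 2 mM MgCl2, 1 mM DTT and 0.01% Tween-20. Incision of a 50 nM fluorophore/quencher THF substrate by 2 nM enzyme was measured kinetically.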
# [8] = qHTS for differential inhibitors of proliferation of Plasmodium falciparum line 7G8 (AID 1815);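 note: parasite growth measured after three days of incubation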; note: potency is the fitted concentration of half-maximal effect
# [9] = qHTS for differential inhibitors of proliferation of Plasmodium falciparum line GB4 (AID 1816); settings: Potency: Plasmodium falciparum GB4 proliferation inhibition;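 note: parasite growth measured after 72 h incubation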; note: potency is the fitted concentration of half-maximal effect
# [10] = qHTS for differential inhibitors of proliferation of Plasmodium falciparum line 3D7 (AID 1876); note: potency is the fitted concentration of half-maximal effect
# [11] = qHTS for differential inhibitors of proliferation of Plasmodium falciparum line D10 (AID 1877);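 note: parasites grown with compound for 72 h before DNA staining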
# [12] = qHTS for differential inhibitors of proliferation of Plasmodium falciparum line Dd2 (AID 1882); settings: Potency: Plasmodium falciparum Dd2 proliferation inhibition;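 note: compound exposure of 72 h on infected erythrocytes; nearly all actives have a fitted effect of over 65% in size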
# How it was run: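 RBC culture, 0.3% parasitemia / 2.5% Hct final; cpd added by pin tool in DMSO; 72 h, 37 C, 5% CO2; lysis buffer + SYBR Green I, o/n RT dark; FI 485/535; norm. to artemisinin 0.29 uM and DMSO.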
# [13] = qHTS for differential inhibitors of proliferation of Plasmodium falciparum line W2 (AID 1883); settings: Potency: Plasmodium falciparum W2 proliferation inhibition;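 note: parasites grown with compound for 72 h before lysis and staining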; note: potency is the fitted concentration of half-maximal effect
# [14] = qHTS for differential inhibitors of proliferation of Plasmodium falciparum line HB3 (AID 1886); settings: Potency: Plasmodium falciparum HB3 proliferation inhibition;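 note: parasites grown with compound for 72 h before SYBR Green readout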; note: potency is the fitted concentration of half-maximal effect
# [15] = Cell Viability - LYMP2-020 (AID 986); note: nearly all actives have a fitted effect of over 55% in size
# How it was run: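 qHTS, 2500 cells/well; 5 hr then 24 hr compound exposure, 37 C; CellTiter-Glo luminescence after 30 min RT; ATP decrease taken as cytotoxicity; AC50 via Hill equation; tetraoctylammonium bromide positive control.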
# [16] = Cell Viability - LYMP2-022 (AID 987); note: nearly all actives have a fitted effect of over 55% in size
# How it was run: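 Luminescent ATP read-out (CellTiter-Glo, 30 min, RT) after 24 hr, 37 C compound exposure of 2500 human lymphoblastoid cells/well in complete medium. Cytotoxicity taken as concentration-dependent ATP loss; AC50 from standard Hill equation.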
# [17] = Cell Viability - LYMP2-024 (AID 988); note: nearly all actives have a fitted effect of over 60% in size
# How it was run: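 ATP-based luminescence (CellTiter-Glo, 30 min RT) after 24 h compound exposure at 37 C of 2500 lymphoblastoid cells/well; decrease in ATP taken as cytotoxicity. qHTS concentration-response fitted to standard Hill equation for AC50.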
# [18] = Cell Viability - LYMP2-026 (AID 989); note: nearly all actives have a fitted effect of over 50% in size
# How it was run: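 qHTS cytotoxicity: 2500 cells/well, 5 hr 37 C, compound 24 hr 37 C, CellTiter-Glo 30 min RT, luminescence. Tetraoctylammonium bromide positive control. AC50 via standard Hill fit.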
# [19] = Cell Viability - LYMP1-002 - Assay at 24 hr (AID 993)
# How it was run: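 CellTiter-Glo luminescence (intracellular ATP) after 24 h compound exposure, 37 C, in LYMP1-002 human lymphoblastoid cells; decreased ATP taken as cytotoxicity. AC50 from standard Hill fit of concentration-response curves.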
# [20] = Cell Viability - LYMP1-002 - Assay at 40 hr (AID 994); note: nearly all actives have a fitted effect of over 60% in size
# How it was run: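 qHTS cytotoxicity; 2500 cells/well, 5 hr 37 C settle, compound 40 hr 37 C. CellTiter-Glo, 30 min RT, luminescence (ATP). Concentration-response, Hill fit → AC50. Pos. ctrl tetraoctylammonium bromide.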
# [21] = measured here: cell count channel max response
# [22] = measured here: lipid channel max response
compound,measurement,setting,value
CCCCNc1cc(C(=O)O)cc(S(N)(=O)=O)c1Oc1ccccc1,outcome,[1],inactive
same,outcome,[2],inactive
same,outcome,[3],inactive
same,"activity change, negative = inhibition",[4]; at 25.7 µM (top of the series),0.496% (inactive)
same,"activity change, negative = inhibition",[4]; at 57.5 µM (top of the series),9.35% (inactive) and 0.368% (inactive)
same,max response,[4]; [21],0.765% and 10.7% and -18.8%
same,max response,[4]; [22],-1.29% and 24.4% and -13.7%
same,outcome,[5],inactive
same,outcome,[6],inactive
same,outcome,[7],inactive
same,Potency,[8],inactive
same,Potency,[9],inactive
same,Potency,[10],inactive
same,Potency,[11],inactive
same,Potency,[12],inactive
same,Potency,[13],inactive
same,Potency,[14],inactive
NCCc1ccc(O)c(O)c1,outcome,[1],inactive
same,outcome,[2],inactive
same,outcome,[3],inactive
same,"activity change, negative = inhibition",[4]; at 57.5 µM (top of the series),6.86% (inactive) and 6.19% (inactive) and 1.49% (inactive)
same,max response,[4]; [21],7.38% and 3.94% and -27.9%
same,max response,[4]; [22],20.7% and 9.74% and -24.3%
same,outcome,[5],inactive
same,outcome,[6],inactive
same,outcome,[7],inactive
same,Potency,[12],inactive
same,Potency,[13],10 µM (active)
N#Cc1ccc(C(c2ccc(C#N)cc2)n2cncn2)cc1,"activity change, negative = inhibition",[4]; at 25.7 µM (top of the series),0.817% (inactive)
same,max response,[4]; [21],-19.8%
same,max response,[4]; [22],-18.7%
CCOC(=O)C1=C[C@]2(CC)CCCN3CCc4c(n1c1ccccc41)[C@@H]32,outcome,[3],inactive
same,"activity change, negative = inhibition",[4]; at 57.5 µM (top of the series),-17.2% (inactive)
same,max response,[4]; [21],-25.8%
same,max response,[4]; [22],-38.8%
same,outcome,[5],inactive
same,outcome,[6],inactive
same,outcome,[7],inactive
same,Potency,[8],7.08 µM (active)
same,Potency,[9],7.94 µM (active)
same,Potency,[13],14.1 µM (active)
same,Potency,[14],12.6 µM (active)
Cc1cnc(NC(=O)C2=C(O)c3ccccc3S(=O)(=O)N2C)s1,outcome,[1],inactive
same,outcome,[2],inactive
same,outcome,[3],inactive
same,outcome,[5],inactive
same,outcome,[6],inactive
same,outcome,[7],inactive
same,Potency,[10],inactive
same,Potency,[11],inactive
same,Potency,[12],inactive
same,Potency,[13],8.91 µM (active)
same,Potency,[14],inactive
NS(=O)(=O)c1cc2c(cc1Cl)NC=NS2(=O)=O,outcome,[15],inactive
same,outcome,[16],inactive
same,outcome,[17],inactive
same,outcome,[18],inactive
same,outcome,[1],inactive
same,outcome,[19],inactive
same,outcome,[20],inactive
same,outcome,[2],inactive
same,outcome,[3],inactive
same,"activity change, negative = inhibition",[4]; at 25.7 µM (top of the series),-2.79% (inactive)
same,"activity change, negative = inhibition",[4]; at 57.5 µM (top of the series),7.25% (inactive) and -0.143% (inactive)
same,max response,[4]; [21],3.82% and 7.17% and -12.5%
same,max response,[4]; [22],1.14% and 18.5% and -16.5%
same,outcome,[5],inactive
same,outcome,[6],inactive
same,outcome,[7],inactive
same,Potency,[8],inactive
same,Potency,[9],inactive
same,Potency,[10],inactive
same,Potency,[11],inactive
same,Potency,[12],inactive
same,Potency,[14],inactive
Clc1cccc(Cl)c1NC1=NCCN1,outcome,[1],inactive
same,outcome,[2],inactive
same,"activity change, negative = inhibition",[4]; at 25.7 µM (top of the series),-3.52% (inactive)
same,"activity change, negative = inhibition",[4]; at 57.5 µM (top of the series),4.4% (inactive) and 1.2% (inactive)
same,max response,[4]; [21],3.68% and -5.77% and -17.1%
same,max response,[4]; [22],-1.31% and -6% and -15.4%
same,outcome,[5],inactive
same,outcome,[6],inactive
same,outcome,[7],inactive
same,Potency,[8],inactive
same,Potency,[10],inactive
same,Potency,[11],inactive
same,Potency,[12],inactive
same,Potency,[14],inactive
Cn1cnc([N+](=O)[O-])c1Sc1ncnc2nc[nH]c12,outcome,[1],inactive
same,outcome,[19],inactive
same,outcome,[2],inactive
same,"activity change, negative = inhibition",[4]; at 25.7 µM (top of the series),-1.38% (inactive)
same,"activity change, negative = inhibition",[4]; at 57.5 µM (top of the series),0.323% (inactive) and -0.298% (inactive)
same,max response,[4]; [21],0.534% and 6.17% and -33.4%
same,max response,[4]; [22],0.0916% and 9.95% and -32.9%
same,outcome,[5],inactive
same,outcome,[6],inactive
same,outcome,[7],inactive
same,Potency,[10],12.6 µM (active)
same,Potency,[13],12.6 µM (active)
